PriA SSB inh: inhibitors of Klebsiella pneumoniae PriA binding to SSB C-terminal tail; AlphaScreen SSBct-PriA binding, biotinylated peptide; inhibition, % at 33 µM; 0.6% of 430,000 active; AID 1272365; in the data active = inhibition mostly above about 37%, no sharp cut-off; inactive = mostly below about 20%
Mtb hypoxia rep: Mtb hypoxia fluorescent reporter inhibition; fluorescence inhibition, % (no concentration beside the values); M. tuberculosis hypoxia-regulated fluorescent reporter, fluorescence; 0.1% of 300,000 active; in the data active = fluorescence inhibition mostly above about 23%, no sharp cut-off; inactive = mostly below about 17%
Sa ugtP lethal: compounds lethal to S. aureus RN4220 ugtP deletion mutant | growth inhibition, % (concentration not given with the values) | 0.54% of 330,000 active | OD600 growth, 16 h; in the data active = growth inhibition above about 68%
Mtb bLac sens: beta-lactam sensitization of Mtb H37Rv; M. tuberculosis H37Rv growth with meropenem, percent inhibition; inhibition, % at 25 µM; 0.27% of 330,000 active; AID 434955; call rule not given here;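 also: growth measured after seven days incubation then overnight dye step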
RN4220 kill: kills Staphylococcus aureus RN4220 | S. aureus RN4220 growth, OD600, 16 h | inhibition, % (no concentration beside the values) | 0.33% of 330,000 active; in the data active = inhibition above about 85%
Numbers stand for hits; 0 = inactive; - = not tested or not shown; ! = not confirmed by another sample. Most compounds without a hit are left out; they make up all but 1% or so of the library.

SMILES | PriA SSB inh | Mtb hypoxia rep | Sa ugtP lethal | Mtb bLac sens | RN4220 kill
Cc1cccc(N=Cc2[nH]c3ccc(Br)c(Cl)c3c2O)c1 | 0 | 0 | 100 | 0 | 0
CN(CC(=O)Nc1ccccc1Br)C(=O)c1ccccc1Sc1ccccc1C#N | 0 | 25 | 0 | - | 0
Cc1ccc(C)c(S(=O)(=O)N2CCN(Cc3cc4c(cc3O)OCO4)CC2)c1 | 41 | 0 | 0 | 0 | 0
CC1CCCCN1S(=O)(=O)c1ccc(C(=O)Nc2nnc(-c3ccccc3Cl)o2)cc1 (stereo not given) | 0 | 0 | 98.1 | 0 | 97.8
O=C(O)CN1C(=O)c2cccc3c(Br)ccc1c23 | 0 | 0 | 0 | 0 | 0
O=C(CSC1=Nc2cccnc2Nc2ccccc21)N1CCN(c2ccccc2)CC1 | 38 | - | - | - | -
CC(=O)Nc1ccc(NC(=O)CSc2nccn2Cc2ccc(Cl)cc2)cc1 | 0 | 0 | 0 | 0 | 0
Cc1ccccc1-c1noc(C2CC(=O)N(c3cccc(Cl)c3)C2)n1 (stereo not given) | 0 | - | - | - | -
C(=NNc1nncc2ccccc12)c1ccccn1 | 51 | 0 | 0 | - | 0
N#Cc1nc(COc2ccc(Cl)cc2)oc1N1CCCCC1 | 95.3 | - | - | - | -
Cc1csc(NC(=O)CSc2ncc(-c3ccccc3)[nH]2)n1 | 42.0! | 0 | 0 | 0 | 0
COc1ccc(N2CC(C(=O)NN=Cc3cc([N+](=O)[O-])ccc3O)CC2=O)cc1 (stereo not given) | 0 | 0 | 0 | - | 90
Cc1cc(Br)cc(C)c1NC(=O)CSc1cccc2cccnc12 | 59 | - | - | - | -
COc1coc(C(=O)Nc2nccs2)cc1=O | 0 | - | - | - | -
CC1CCCC/C1=N\Nc1ccc(S(N)(=O)=O)cc1[N+](=O)[O-] (stereo not given) | - | - | - | 0 | -
O=C(CSc1cccc2cccnc12)Nc1ccc(C(=O)O)cc1 | 133 | - | - | - | -
CCOc1ccc(S(=O)(=O)N2CCC(Oc3cc(C)n(C)c(=O)c3)CC2)cc1F | 0 | - | - | - | -
CCCCCCCCCC(=O)NNC(=O)c1c(O)c2ccccc2n(CC)c1=O | 0 | 0 | 100.7 | 0 | 96.6
Clc1ccc(/C=C/c2nc3ccccc3[nH]2)cc1 | 0 | 0 | 0 | 0 | 0
Clc1ccc(CCC(Cn2ccnc2)Sc2c(Cl)cccc2Cl)cc1 (stereo not given) | 0 | - | 98.0 | 0 | 98.9
O=C(NN=Cc1ccccc1)c1ccc(OCc2ccccc2)cc1 | 0 | 0 | 0 | - | 0
COc1ccccc1NC(=O)Nc1nc(CC(=O)Nc2ccc(N(C)C)cc2)cs1 | 74.1 | - | 0 | 0 | 0
CCN(CC)C(=S)SC1=C(Cl)CS(=O)(=O)C1 | 98 | - | - | - | -
O=C(NCCCn1ccnc1)C(=O)NCC1OCCN1C(=O)c1ccc2c(c1)OCO2 (stereo not given) | 71.0 | - | - | - | -
COc1cc(C#Cc2c(-c3cncn3C)n(C)c3ccc(-c4ccc(OC)c(OC)c4)cc23)cc(OC)c1 | 0 | 0 | 0 | 0 | 0
SMILES | PriA SSB inh | Mtb hypoxia rep | Sa ugtP lethal | Mtb bLac sens | RN4220 kill
O=C(CC1CCCCN1S(=O)(=O)c1ccc(Cl)cc1)NC1CCCCCC1 (stereo not given) | 0 | - | - | - | -
CCC(C)N=Cc1c(Nc2ccccc2)nc2c(C)cccn2c1=O (stereo not given) | 0 | 50.7 | 0 | 0 | 0
COc1ccc(N2CC(C(=O)NN=Cc3ccc([N+](=O)[O-])cc3)CC2=O)cc1 (stereo not given) | 0 | 0 | 0 | - | 0
COc1ccccc1-c1nc(S(=O)(=O)c2ccccc2)c(N2CCCCC2)o1 | 0 | 0 | 0 | 0 | 0
Cc1cc(SCC(=O)NCc2ccc3c(c2)OCO3)nc(-c2cccnc2)n1 | 0 | - | - | - | -
Cc1sc(NC(=O)c2ccccc2F)c(CN2CCCC2)c1C | 0 | - | - | - | -
CCN1CCc2c(sc3c2C(=O)NC(c2ccccn2)N3)C1 (stereo not given) | 0 | - | - | - | -
CC(C)Oc1ccccc1C=NNc1ccccc1[N+](=O)[O-] | 82 | 0 | 0 | - | 0
N#Cc1nc(COc2ccc(Br)cc2)oc1N1CCCCCC1 | 0 | - | 0 | 0 | 0
COc1ccc(N2CCN(c3oc(COc4ccccc4)nc3C#N)CC2)cc1 | 0 | 0 | 0 | 0 | 0
CSc1cccc(NC(=O)Cn2nc3c(cc2=O)CCCC3)c1 | 0 | - | - | - | -
O=c1cnnc(NN=Cc2ccccn2)[nH]1 | 71 | 0 | 0 | - | 0
COc1ccccc1CC(=O)N1CCN(c2ccccn2)CC1 | 0 | 0 | 0 | 0 | 0
N#Cc1nc(COc2ccccc2)oc1N1CCCCCC1 | 109.2! | 0 | 0 | 0 | 0
O=C(COc1ccc(Cl)cc1Cl)Nc1nnc(-c2ccc(Cl)s2)o1 | 0 | - | - | - | -

Source: PubChem (several laboratories)
